Experiment [1] concerns the target Serine/threonine-protein kinase 33 (Homo sapiens) (UniProt Q9BYT3). As to conditions: at 1 µM.
For experiment [2] the target is unchanged. The conditions noted are these: at 10 µM.
For experiment [3], the target named is Serine/threonine-protein kinase PLK2 (Homo sapiens) (UniProt Q9NYY3). The conditions noted are these: at 1 µM.
Experiment [4] shares this target. The conditions noted are these: at 10 µM.
The target of experiment [5] is Tyrosine-protein kinase SYK (Homo sapiens) (UniProt P43405). As to conditions: at 1 µM.
Experiment [6] has the same target. As to conditions: at 10 µM.
Experiment [7] deals with T1, Mitogen-activated protein kinase kinase kinase 7 (Homo sapiens) (UniProt O43318).
T1 sequence (whole entry): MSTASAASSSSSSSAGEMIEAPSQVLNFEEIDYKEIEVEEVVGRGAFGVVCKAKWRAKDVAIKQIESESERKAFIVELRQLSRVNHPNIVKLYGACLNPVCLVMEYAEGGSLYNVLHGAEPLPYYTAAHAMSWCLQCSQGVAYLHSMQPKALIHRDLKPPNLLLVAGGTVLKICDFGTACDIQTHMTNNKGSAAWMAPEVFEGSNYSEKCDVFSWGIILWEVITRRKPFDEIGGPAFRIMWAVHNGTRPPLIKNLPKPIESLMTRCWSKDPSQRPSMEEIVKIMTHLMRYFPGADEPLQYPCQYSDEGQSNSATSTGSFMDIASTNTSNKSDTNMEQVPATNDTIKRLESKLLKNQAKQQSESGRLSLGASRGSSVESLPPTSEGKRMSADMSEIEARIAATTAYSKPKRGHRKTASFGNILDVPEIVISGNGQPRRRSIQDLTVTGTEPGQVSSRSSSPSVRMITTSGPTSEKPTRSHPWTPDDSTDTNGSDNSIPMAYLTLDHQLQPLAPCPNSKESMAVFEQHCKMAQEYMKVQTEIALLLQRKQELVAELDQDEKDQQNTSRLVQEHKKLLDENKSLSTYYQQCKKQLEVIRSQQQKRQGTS
As to conditions: at 1 µM.

The target of experiment [8] is T1, Mitogen-activated protein kinase kinase kinase 7 (Homo sapiens). The conditions noted are these: at 10 µM.
In experiment [9] the target is T2, Serine/threonine-protein kinase TAO1 (Homo sapiens) (UniProt Q7L7X3).
T2 sequence (whole entry): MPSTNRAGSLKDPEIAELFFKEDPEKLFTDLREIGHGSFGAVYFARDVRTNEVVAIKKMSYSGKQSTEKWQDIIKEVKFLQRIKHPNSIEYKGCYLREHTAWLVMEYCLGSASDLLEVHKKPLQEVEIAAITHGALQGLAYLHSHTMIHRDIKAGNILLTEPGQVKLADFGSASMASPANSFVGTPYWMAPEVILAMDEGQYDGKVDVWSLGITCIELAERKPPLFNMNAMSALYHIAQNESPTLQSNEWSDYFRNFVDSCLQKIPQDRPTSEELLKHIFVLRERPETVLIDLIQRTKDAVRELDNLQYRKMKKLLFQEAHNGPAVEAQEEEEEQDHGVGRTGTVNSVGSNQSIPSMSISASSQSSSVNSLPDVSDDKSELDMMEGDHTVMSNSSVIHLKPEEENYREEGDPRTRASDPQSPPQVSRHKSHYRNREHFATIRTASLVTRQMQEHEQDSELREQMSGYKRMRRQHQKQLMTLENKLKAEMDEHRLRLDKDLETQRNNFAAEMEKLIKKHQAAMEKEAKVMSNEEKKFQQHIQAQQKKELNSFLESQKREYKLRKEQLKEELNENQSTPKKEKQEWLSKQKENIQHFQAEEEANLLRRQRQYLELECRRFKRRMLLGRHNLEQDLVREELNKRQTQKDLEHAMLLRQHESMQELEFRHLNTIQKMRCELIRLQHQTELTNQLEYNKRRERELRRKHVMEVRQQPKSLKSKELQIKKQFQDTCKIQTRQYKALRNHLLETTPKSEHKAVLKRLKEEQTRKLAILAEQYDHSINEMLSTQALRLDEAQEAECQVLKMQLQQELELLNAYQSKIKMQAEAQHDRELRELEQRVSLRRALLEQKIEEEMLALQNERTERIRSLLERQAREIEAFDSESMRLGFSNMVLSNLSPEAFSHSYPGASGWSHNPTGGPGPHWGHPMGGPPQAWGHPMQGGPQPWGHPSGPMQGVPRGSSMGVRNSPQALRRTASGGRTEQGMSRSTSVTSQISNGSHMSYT
As to conditions: at 1 µM.

Experiment [10] addresses T2, Serine/threonine-protein kinase TAO1 (Homo sapiens). As to conditions: at 10 µM.
For experiment [11], the target named is T3, Serine/threonine-protein kinase TAO2 (Homo sapiens) (UniProt Q9UL54).
T3 sequence (whole entry): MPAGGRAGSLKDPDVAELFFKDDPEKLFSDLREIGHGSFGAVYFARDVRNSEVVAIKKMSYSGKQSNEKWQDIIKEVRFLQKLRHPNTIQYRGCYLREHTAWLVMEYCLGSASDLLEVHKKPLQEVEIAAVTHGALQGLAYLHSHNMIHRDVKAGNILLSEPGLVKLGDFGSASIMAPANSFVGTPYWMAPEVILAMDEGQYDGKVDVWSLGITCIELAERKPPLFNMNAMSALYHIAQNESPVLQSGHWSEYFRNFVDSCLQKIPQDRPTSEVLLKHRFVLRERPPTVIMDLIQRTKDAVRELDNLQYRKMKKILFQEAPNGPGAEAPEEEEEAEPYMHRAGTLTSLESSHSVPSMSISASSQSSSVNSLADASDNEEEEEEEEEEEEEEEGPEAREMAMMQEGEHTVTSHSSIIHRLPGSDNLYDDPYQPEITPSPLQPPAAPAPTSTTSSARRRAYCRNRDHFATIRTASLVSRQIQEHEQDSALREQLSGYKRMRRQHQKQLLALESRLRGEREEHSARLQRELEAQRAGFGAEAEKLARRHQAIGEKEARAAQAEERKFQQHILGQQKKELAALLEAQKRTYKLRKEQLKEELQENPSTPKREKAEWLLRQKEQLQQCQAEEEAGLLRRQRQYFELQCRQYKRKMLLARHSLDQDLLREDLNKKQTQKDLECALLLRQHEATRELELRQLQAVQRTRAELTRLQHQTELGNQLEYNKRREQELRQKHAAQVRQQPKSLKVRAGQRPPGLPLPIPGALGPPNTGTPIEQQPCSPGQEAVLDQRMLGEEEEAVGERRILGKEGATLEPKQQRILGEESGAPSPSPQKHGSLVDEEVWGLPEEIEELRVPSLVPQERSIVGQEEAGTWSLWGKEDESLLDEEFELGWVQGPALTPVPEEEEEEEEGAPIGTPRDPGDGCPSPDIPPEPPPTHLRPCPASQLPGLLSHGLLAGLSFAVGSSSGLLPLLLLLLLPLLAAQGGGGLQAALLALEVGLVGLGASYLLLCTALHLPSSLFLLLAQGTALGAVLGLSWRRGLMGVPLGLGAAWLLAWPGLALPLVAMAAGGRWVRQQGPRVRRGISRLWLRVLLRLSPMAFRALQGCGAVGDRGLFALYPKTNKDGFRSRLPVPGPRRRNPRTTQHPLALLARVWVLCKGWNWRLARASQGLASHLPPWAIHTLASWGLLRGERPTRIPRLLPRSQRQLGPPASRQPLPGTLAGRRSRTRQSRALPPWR
As to conditions: at 1 µM.

Experiment [12] addresses T3, Serine/threonine-protein kinase TAO2 (Homo sapiens). As to conditions: at 10 µM.
In experiment [13] the target is T4, Serine/threonine-protein kinase TAO3 (Homo sapiens) (UniProt Q9H2K8).
T4 sequence (whole entry): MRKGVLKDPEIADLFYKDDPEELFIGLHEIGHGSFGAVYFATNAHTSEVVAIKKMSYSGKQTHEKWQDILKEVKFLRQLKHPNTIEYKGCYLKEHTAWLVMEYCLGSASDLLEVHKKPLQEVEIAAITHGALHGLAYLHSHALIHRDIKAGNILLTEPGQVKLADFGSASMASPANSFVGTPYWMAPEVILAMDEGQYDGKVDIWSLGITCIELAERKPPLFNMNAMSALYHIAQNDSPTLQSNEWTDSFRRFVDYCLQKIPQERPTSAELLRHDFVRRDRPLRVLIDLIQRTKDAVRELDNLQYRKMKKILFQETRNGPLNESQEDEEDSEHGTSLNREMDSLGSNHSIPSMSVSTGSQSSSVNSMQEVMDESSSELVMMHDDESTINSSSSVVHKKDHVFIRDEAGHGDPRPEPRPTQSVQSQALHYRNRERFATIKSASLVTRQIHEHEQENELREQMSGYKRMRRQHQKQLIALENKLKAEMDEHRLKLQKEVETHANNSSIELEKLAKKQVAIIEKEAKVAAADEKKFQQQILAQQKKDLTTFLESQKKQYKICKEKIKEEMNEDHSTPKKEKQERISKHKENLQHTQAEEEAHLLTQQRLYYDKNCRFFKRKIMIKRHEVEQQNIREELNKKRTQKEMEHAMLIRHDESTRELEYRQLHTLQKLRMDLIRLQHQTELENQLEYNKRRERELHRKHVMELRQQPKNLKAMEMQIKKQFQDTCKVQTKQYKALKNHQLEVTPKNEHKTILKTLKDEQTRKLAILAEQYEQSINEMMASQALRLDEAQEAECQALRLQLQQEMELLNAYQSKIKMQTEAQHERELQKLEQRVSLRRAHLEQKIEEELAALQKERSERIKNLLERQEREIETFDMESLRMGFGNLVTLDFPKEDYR
The conditions noted are these: at 1 µM.

Experiment [14] addresses T4, Serine/threonine-protein kinase TAO3 (Homo sapiens). The conditions noted are these: at 10 µM.
Experiment [15] addresses T5, Serine/threonine-protein kinase TBK1 (Homo sapiens) (UniProt Q9UHD2).
T5 sequence (whole entry): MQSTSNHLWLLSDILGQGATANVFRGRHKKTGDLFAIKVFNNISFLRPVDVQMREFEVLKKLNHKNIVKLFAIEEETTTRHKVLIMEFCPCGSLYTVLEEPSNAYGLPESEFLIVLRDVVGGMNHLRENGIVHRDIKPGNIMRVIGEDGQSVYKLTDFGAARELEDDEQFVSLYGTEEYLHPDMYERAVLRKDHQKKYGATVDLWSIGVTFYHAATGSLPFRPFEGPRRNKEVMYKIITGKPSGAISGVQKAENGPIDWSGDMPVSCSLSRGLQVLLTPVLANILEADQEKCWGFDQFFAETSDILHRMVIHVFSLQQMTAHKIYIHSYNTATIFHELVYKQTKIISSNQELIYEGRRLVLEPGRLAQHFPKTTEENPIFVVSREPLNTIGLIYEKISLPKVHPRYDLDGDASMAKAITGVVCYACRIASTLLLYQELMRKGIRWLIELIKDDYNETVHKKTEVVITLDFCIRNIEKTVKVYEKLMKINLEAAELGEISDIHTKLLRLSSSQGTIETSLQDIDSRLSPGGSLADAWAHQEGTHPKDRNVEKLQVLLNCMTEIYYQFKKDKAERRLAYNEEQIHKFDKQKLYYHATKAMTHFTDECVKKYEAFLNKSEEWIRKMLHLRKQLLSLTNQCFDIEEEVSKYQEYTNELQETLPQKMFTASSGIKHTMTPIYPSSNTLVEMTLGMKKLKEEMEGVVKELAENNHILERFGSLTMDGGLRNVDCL
The conditions noted are these: at 1 µM.

Experiment [16] has as its target T5, Serine/threonine-protein kinase TBK1 (Homo sapiens). As to conditions: at 10 µM.
Experiment [17] concerns the target T6, TGF-beta receptor type-1 (Homo sapiens) (UniProt P36897).
T6 sequence (whole entry): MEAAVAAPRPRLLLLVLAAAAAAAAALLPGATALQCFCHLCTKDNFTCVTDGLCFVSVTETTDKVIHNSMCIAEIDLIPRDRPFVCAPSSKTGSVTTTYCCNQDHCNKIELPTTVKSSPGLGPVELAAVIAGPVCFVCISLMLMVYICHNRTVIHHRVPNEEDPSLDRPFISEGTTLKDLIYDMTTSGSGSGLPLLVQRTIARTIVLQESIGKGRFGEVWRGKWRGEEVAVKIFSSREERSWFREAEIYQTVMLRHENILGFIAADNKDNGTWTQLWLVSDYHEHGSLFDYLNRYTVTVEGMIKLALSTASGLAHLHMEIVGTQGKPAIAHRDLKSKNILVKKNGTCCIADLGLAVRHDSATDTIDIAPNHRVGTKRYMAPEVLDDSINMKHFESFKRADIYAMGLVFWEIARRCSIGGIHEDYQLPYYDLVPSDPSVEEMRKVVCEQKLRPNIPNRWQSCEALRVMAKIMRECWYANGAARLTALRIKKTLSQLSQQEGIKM
The conditions noted are these: at 1 µM.

Experiment [18] concerns the target T6, TGF-beta receptor type-1 (Homo sapiens). The conditions noted are these: at 10 µM.
Experiment [19] concerns the target Insulin-like growth factor 1 receptor (Homo sapiens) (UniProt P08069). The conditions noted are these: at 1 µM.
For experiment [20] the target is unchanged. As to conditions: at 10 µM.

Serine/threonine-protein kinase 33 (Homo sapiens), sequence (Q9BYT3 whole entry, looked up): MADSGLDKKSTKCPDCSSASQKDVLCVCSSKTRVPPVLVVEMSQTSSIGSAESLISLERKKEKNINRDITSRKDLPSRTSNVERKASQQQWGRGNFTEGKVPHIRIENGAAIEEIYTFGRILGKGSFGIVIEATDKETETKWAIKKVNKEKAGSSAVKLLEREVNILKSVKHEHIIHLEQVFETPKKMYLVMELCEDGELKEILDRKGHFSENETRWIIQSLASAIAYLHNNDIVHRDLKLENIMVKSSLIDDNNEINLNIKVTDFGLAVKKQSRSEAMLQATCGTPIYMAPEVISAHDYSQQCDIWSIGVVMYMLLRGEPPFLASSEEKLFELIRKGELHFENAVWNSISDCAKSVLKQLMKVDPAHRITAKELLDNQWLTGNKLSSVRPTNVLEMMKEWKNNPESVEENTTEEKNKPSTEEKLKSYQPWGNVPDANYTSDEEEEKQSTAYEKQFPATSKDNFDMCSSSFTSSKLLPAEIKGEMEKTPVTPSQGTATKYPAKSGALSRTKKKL
Insulin-like growth factor 1 receptor (Homo sapiens), sequence (P08069 31-736 limits assumed): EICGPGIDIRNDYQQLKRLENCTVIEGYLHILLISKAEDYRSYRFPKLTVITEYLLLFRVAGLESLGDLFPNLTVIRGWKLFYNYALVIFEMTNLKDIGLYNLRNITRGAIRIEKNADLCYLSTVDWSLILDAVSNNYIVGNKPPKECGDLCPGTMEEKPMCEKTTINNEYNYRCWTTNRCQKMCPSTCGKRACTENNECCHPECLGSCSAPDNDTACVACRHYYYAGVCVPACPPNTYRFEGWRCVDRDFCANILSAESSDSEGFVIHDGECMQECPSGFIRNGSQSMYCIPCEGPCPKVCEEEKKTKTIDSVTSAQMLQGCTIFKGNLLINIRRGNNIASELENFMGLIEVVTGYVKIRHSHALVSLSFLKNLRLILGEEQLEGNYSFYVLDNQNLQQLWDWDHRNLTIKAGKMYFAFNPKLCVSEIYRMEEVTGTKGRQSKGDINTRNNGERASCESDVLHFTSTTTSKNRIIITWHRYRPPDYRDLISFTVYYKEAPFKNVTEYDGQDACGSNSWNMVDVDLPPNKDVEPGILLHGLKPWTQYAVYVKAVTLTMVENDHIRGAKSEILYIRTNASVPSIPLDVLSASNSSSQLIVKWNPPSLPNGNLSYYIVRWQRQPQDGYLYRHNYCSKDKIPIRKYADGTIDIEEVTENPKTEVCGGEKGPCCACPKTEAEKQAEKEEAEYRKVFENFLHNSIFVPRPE
Insulin-like growth factor 1 receptor (Homo sapiens), sequence (P08069 741-1367 limits assumed): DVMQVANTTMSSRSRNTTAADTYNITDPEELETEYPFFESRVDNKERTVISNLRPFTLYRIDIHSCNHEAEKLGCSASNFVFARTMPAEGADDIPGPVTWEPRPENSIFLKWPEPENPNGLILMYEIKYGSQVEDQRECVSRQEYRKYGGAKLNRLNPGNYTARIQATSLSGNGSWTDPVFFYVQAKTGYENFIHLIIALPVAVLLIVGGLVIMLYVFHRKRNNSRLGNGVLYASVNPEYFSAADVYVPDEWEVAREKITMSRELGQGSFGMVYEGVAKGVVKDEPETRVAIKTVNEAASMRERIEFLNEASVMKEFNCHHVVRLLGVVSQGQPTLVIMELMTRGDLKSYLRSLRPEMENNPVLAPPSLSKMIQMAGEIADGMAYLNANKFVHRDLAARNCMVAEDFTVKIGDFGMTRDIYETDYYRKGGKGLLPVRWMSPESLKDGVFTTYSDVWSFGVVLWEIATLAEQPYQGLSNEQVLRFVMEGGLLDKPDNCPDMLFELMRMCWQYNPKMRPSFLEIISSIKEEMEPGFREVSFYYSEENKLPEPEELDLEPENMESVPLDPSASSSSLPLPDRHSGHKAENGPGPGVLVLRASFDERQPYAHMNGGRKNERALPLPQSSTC
Serine/threonine-protein kinase PLK2 (Homo sapiens), sequence (Q9NYY3 whole entry, looked up): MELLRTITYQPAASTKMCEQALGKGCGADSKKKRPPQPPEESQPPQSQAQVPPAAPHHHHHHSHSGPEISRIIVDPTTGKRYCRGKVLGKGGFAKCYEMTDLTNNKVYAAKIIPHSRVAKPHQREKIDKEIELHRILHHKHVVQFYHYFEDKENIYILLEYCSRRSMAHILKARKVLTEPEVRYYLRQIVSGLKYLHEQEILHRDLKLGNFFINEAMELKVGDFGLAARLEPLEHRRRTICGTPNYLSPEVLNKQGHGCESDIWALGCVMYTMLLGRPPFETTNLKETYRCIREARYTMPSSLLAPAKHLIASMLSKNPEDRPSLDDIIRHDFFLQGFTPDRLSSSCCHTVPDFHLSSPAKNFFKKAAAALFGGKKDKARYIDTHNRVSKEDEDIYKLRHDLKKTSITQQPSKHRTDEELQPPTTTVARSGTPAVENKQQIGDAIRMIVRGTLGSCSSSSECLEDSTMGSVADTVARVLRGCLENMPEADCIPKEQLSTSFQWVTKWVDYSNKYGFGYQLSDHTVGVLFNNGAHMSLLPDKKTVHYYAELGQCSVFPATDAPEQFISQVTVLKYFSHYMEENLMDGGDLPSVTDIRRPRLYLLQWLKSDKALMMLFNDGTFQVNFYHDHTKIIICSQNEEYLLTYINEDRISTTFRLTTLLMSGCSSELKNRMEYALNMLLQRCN

For `COc1cc2ncnc(Nc3ccc(OCc4ccccc4)cc3)c2cc1OC`, the residual activity in [1] is 100%; in experiment [2], 105%; in experiment [3] it was 108%; in experiment [4] it was 105%; in experiment [5], 116%; in [6], 82%. For the same compound, the residual activity in [7] is 99%; in [8], 96%; in experiment [9], 108%; in experiment [10], 91%; in [11], 104%; in [12], 90%. In addition, the residual activity in experiment [13] was determined as 107%; in [14], 93%; in [15], 92%; in experiment [16] it was 71%; in experiment [17], 102%; in experiment [18] it was 100%. Further, the residual activity in [19] turned out to be 108%; in experiment [20], 104%.

Turning to `CCn1cnc2c(Nc3cccc(Cl)c3)nc(N[C@@H]3CCCC[C@@H]3N)nc21`, the residual activity in experiment [1] is 87%; in experiment [2] it was 42%; in [3] it was 92%; in experiment [4] it was 54%; in experiment [5], 99%; in experiment [6], 57%. Further, the residual activity in experiment [7] stood at 89%; in experiment [8] it was 65%; in experiment [9] it was 68%; in [10] it was 15%; in [11], 81%; in experiment [12], 33%. The residual activity in [13] was determined as 82%; in experiment [14], 43%; in experiment [15], 68%; in [16], 45%; in experiment [18] it was 79%; in experiment [19], 71%. Further, the residual activity in experiment [20] worked out at 44%.
